VHR inh color = blocks the human dual specificity phosphatase VHR1; P51452; recombinant VHR phosphatase, colorimetric substrate read-out; inhibition, % at 20 µM; hit rate 0.7% among 50,000; AID 1992; in the data active means inhibition above about 60%
Target sequence (P51452 whole entry, looked up): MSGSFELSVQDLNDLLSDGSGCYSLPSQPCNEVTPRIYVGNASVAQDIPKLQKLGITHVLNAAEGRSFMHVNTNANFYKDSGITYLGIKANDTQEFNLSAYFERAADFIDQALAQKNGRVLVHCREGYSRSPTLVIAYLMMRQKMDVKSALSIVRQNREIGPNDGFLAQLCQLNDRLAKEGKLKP
An asterisk follows results filed as active. Only a selection was taken, and hits are over-represented in it overall.

For CCC1=NN2C(=N)/C(=C/c3ccc(-c4ccc(C)c(Cl)c4)o3)C(=O)N=C2S1 the results were VHR inh color 5.
For O=C(O)CN1C(=O)/C(=C\c2ccccc2Cl)SC1=S the results were VHR inh color -28.
`COc1cc(Br)c(CCNC(=O)c2ccc(Cl)cc2)cc1OC` gave VHR inh color -24.
O=C(/C=C/c1ccc([N+](=O)[O-])cc1)Nc1ccc2c(c1)OCO2 was read as VHR inh color -16.
O=C1C2ON(c3ccc(Cl)cc3)C(c3cccs3)C2C(=O)N1Cc1ccccc1 (centres undefined) was read as VHR inh color 8.
Screening Cc1ccc(C2Nc3ccc(C(=O)c4ccccc4)cc3NC3=C2C(=O)CCC3)o1 (centres undefined) returned VHR inh color 101*.
Cc1ccccc1N1C(=O)NC(=O)/C(=C/c2cn(CC(=O)Nc3ccccc3)c3ccccc23)C1=O was read as VHR inh color 85*.
For CCOC(=O)c1c(NC(=O)CCCOc2ccccc2)sc2c1CCC2 the results were VHR inh color -9.
`CCCCNCCCCCCOc1ccccc1CC` gave VHR inh color -45.
Screening CCc1ccc(C2Nc3ccccc3NC3=C2C(=O)CC(c2ccc(OC)c(OC)c2)C3)cc1 (centres undefined) returned VHR inh color 115*.
Screening O=C1N=c2ccccc2=C1c1sc(Nc2ccc(O)cc2)nc1O returned VHR inh color 58*.
For COC(=O)c1ccc(COc2ccc3c(-c4ccccc4)cc(=O)oc3c2C)cc1 the results were VHR inh color -7.
O=C1NC(=O)N(c2ccc(Cl)cc2)C(=O)/C1=C\c1ccc(-c2ccccc2[N+](=O)[O-])o1 was read as VHR inh color -8.
For CC(=O)Nc1ccc(/C=N/c2nc3c(C)cc(C)cc3s2)cc1 the results were VHR inh color -2.
For CCC(=O)N(CCc1ccccc1)C1CC(=O)N(c2ccc(OC)cc2)C1=O (centres undefined) the results were VHR inh color -6.
Screening CC1=C(C(=O)OC(C)C)C(c2ccccc2Br)CC(=O)N1 (centres undefined) returned VHR inh color 102*.
Cc1cccc(C)c1OCC(O)CN1CCC(C)CC1 (centres undefined) was read as VHR inh color 0.
`O=C1NC(=S)N(c2ccccc2F)C(=O)/C1=C/c1ccc(OCc2cccc(C(=O)O)c2)cc1` gave VHR inh color 36.
CCOP(=O)(OCC)C(Nc1ccccc1)c1cc(Cl)cc(Cl)c1OC (centres undefined) was read as VHR inh color -2.
`Cc1cccc(-n2c(CCN3C(=O)c4ccccc4C3=O)nc3ccccc3c2=O)c1` gave VHR inh color -8.
For CCCC1=NN2C(=N)/C(=C/c3ccc(-c4ccc(F)cc4)o3)C(=O)N=C2S1 the results were VHR inh color 109*.
For c1coc(CN2CCN(Cc3cccc4ccccc34)CC2)c1 the results were VHR inh color 0.
For CC(=O)Nc1ccccc1NC(=O)Cc1cccs1 the results were VHR inh color 3.
For O=C(Nc1ccc2oc(-c3cccc(Cl)c3Cl)nc2c1)c1ccccc1Cl the results were VHR inh color 1.
For O=C(O)C1C2C=CC(C3CC23)C1C(=O)Nc1ccccc1Cl (centres undefined) the results were VHR inh color -3.
CCCOC(=O)c1ccc(NC(=O)/C=C\C(=O)O)cc1 was read as VHR inh color 6.
Screening COc1ccc(C2CC(=O)C3=C(C2)Nc2ccccc2NC3c2c(F)cccc2Cl)cc1 (centres undefined) returned VHR inh color 8.
O=C(Nc1ccc(Cl)cc1)C1C2C3CCC(C3)C12 (centres undefined) was read as VHR inh color 118*.
For COC(=O)C1=C(C)N=c2s/c(=C/c3ccc(OC(C)=O)cc3)c(=O)n2C1c1ccc(OC(C)=O)cc1 (centres undefined) the results were VHR inh color -14.
For CCOC(=O)C1=C(C)N=c2s/c(=C\c3cccc([N+](=O)[O-])c3)c(=O)n2C1c1ccccc1F (centres undefined) the results were VHR inh color -13.
Screening O=C(CO/N=C/c1ccccc1)N=Nc1c(O)[nH]c2ccc(Br)cc12 returned VHR inh color 2.
Screening CCCC1=NN2C(=N)/C(=C/c3ccc(OCc4ccc(F)cc4)c(OCC)c3)C(=O)N=C2S1 returned VHR inh color 100*.
For CC1CN(Cc2ccccn2)CCC1=O (centres undefined) the results were VHR inh color 111*.
Screening COC(=O)C1=C(C)NC(=O)NC1c1ccc(-c2ccccc2)cc1 (centres undefined) returned VHR inh color -11.
`Cc1cc(C)c(NC(=O)C2C3C4CCC(C4)C23)c(C)c1` (centres undefined) gave VHR inh color 114*.
O=C1C2C(C(=O)N1c1cccc(Cl)c1)N1CCCN1C2c1ccccc1 (centres undefined) was read as VHR inh color -7.
Screening Cc1nc(NC(=O)c2ccccc2)sc1-c1csc(Nc2ccc(O)cc2)n1 returned VHR inh color 71*.
Screening CN(C)c1ccc(/C=C2\SC(=S)N(c3ccccc3Cl)C2=O)cc1 returned VHR inh color -12.
Screening Cc1ccc([N+](=O)[O-])cc1-c1ccc(/C=C2\C(=O)NC(=O)N(c3ccc(Cl)cc3)C2=O)o1 returned VHR inh color -30.
For COc1ccc(N2C(=O)/C(=C/c3ccc(-c4ccc(C(=O)O)cc4)o3)C(=O)NC2=S)cc1 the results were VHR inh color 32.
Screening CC(=O)c1ccc(N2C(=O)C3C4C=CC(CC4)C3C2=O)cc1 (centres undefined) returned VHR inh color -20.
`COc1ccc(/C=C2\SC(=O)N(Cc3ccccc3)C2=O)cc1OC` gave VHR inh color -5.
Screening COc1ccc(-c2ccc(/C=C3\C(=O)NC(=O)N(c4ccc(Cl)cc4)C3=O)o2)c([N+](=O)[O-])c1 returned VHR inh color 2.
`C(=N\n1cnnc1)/c1cccc(OCCOc2ccccc2)c1` gave VHR inh color -25.
`O=C(Nc1ccc(-c2nc3ncccc3o2)cc1)c1ccc(-c2ccc(Br)cc2)o1` gave VHR inh color -14.
For O=C1CC(c2ccccc2)CC2=C1C(c1c(F)cccc1Cl)Nc1ccccc1N2 (centres undefined) the results were VHR inh color 115*.
For COC(=O)c1ccc(C2CC(=O)NC(C)=C2C(=O)OCc2ccccc2)cc1 (centres undefined) the results were VHR inh color -11.
Screening CCc1ccc(/C=C2\C(=O)NN(c3ccccc3)C2=O)cc1 returned VHR inh color -16.
CC(=O)Nc1nonc1-c1nc2ccccc2n1Cc1ccc(C(C)(C)C)cc1 was read as VHR inh color -11.
For CN1C(=O)NC(=O)/C(=C\c2ccc(N3CCCC3)cc2)C1=O the results were VHR inh color 2.
For CSc1ccc(C2CC(=O)Nc3c2cc(Br)c2ccccc32)cc1 (centres undefined) the results were VHR inh color 28.
`COc1ccc(N2C(=O)NC(=O)/C(=C/c3cccc(OC)c3O)C2=O)cc1` gave VHR inh color 77.
O=C1NC(=S)N(c2ccc(Cl)cc2)C(=O)/C1=C/C=C/c1ccccc1 was read as VHR inh color 52.
O=C1/C(=C\c2ccc(-c3ccccc3[N+](=O)[O-])o2)SC(=S)N1CCc1ccccc1 was read as VHR inh color -22.
Screening Cc1nnc(C)n1/N=C/c1ccccc1Cl returned VHR inh color 2.
Screening O=C(O)CC1S/C(=N/N=C/c2ccccc2O)N(c2ccc(O)cc2)C1=O (centres undefined) returned VHR inh color -8.

Screening results (PubChem BioAssay)
